Assay outcomes (PubChem BioAssay)
Vif inh: inhibitors of HIV Vif; inhibition, % at 7.49 µM; HEK293T cells, Vif self-association by quenched fluorescence, imaging, 24 h; 0.35% of 340,000 active; AID 602346; in the data active means inhibition above about 50%, passing the limit was not always enough
FGF22 binding-1: binders of recombinant human FGF22 by thermal shift. Q9HCT0. SYPRO orange fluorescence; percent of sucrose octasulfate shift, DMSO zero. activity (Tm shift, normalised), % at 9.99 µM. 1.5% of 340,000 active. AID 651658;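 active means mean Tm shift, scaled 0 neutral to 100 positive control, at about 1.3% or above, every replicate too, limit read from the data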
Target sequence (Q9HCT0 whole entry, looked up): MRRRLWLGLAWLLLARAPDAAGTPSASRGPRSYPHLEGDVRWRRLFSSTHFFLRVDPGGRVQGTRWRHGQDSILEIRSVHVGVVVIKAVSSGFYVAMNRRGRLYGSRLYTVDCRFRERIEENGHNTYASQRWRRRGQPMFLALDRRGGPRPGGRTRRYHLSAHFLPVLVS
F508del corr: correctors of CFTR F508del function in bronchial epithelial cells | CFBE cells, YFP halide quenching; stimulated with forskolin plus potentiator P3; % fluorescence drop versus neutral controls | activity (quench increase), % at 7.58 µM | 0.36% of 350,000 active | AID 720511;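 active means mean added fluorescence quench of at least 8% versus neutral control, with both replicates also reaching 8%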;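 further: cells transiently co-express mutant CFTR-F508del with the halide-sensitive YFP; corrector assay measuring rescue of mutant channel to the surface after 24 h compound exposure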
FGF22 binding-2: FGF22 (human) binding in thermal shift; shares compounds with FGF22 binding-1; recombinant FGF22 thermal shift, SYPRO orange fluorescence; thermal shift activity, °C (ΔTm) at 38 µM; 2% of 1,000 active; AID 720646;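 active means fitted rise in melting shift crosses a set limit at or below the top valid dose tested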
SYPRO no-protein: counter-screen for FGF22 binders: compound-only thermal shift, no protein. AC50, µM (series often up to 38 µM). shares compounds with FGF22 binding-1. AID 743019. compound-only SYPRO orange thermal shift counter-screen. 2% of 1,000 active;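 active means rising signal whose fitted curve reaches the 0.54 level within the top valid dose, showing a melting point, actives reach about 13 µM in these data; inactive means the rest, including activity in the opposite direction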; further: value is where the raw curve crosses a fixed level and not half-maximal
A number is an active result; - = inactive; . = not tested or not shown; ! = repeats disagree. Sampled rows, rich in hits. Any-hit rate of the full collection: about 1.7%.

SMILES	Vif inh	FGF22 binding-1	F508del corr	others
O=C(c1cccc2ccccc12)C1CCCN(Cc2ccon2)C1 (stereo not given)	-	2.2	-	FGF22 binding-2=-;SYPRO no-protein=-
C[C@]12CCC3[C@@H](CC[C@H]4C[C@@H](O)CC[C@]34C)C1CCC2=O (stereo not given in full)	-	-	-
CCC1(C)OC(c2ccccc2)=C/C(=C/C=C2C(=O)NC(=O)NC2=O)O1 (stereo not given)	-	-	15
O=C(O)[C@@H]1[C@@H](CO)[C@@H]2Cn3c(ccc(-c4cccnc4)c3=O)[C@H]1N2S(=O)(=O)c1ccccc1F	.	-	-
Cc1cc(Cl)ccc1C(=O)C1CCCN(Cc2ccon2)C1 (stereo not given)	-	-	-
C=CCN1C(=O)/C(=C/c2ccc(N3CCOCC3)o2)C(=O)NC1=S	-	.	.
N/C(=N\[N+](=O)[O-])NCCCC(NC(=O)CNC(=O)c1ccccc1)C(=O)O (stereo not given)	-	2.5	-	FGF22 binding-2=-;SYPRO no-protein=-
C/C=C/c1ccc(C2[C@H]3CNC[C@@H]2N3CC2CCCCC2)cc1 (stereo not given in full)	.	.	-
OC(c1ccccc1)(c1ccccc1)C1CN2CCC1CC2 (stereo not given)	-	44	-
O=C(Cc1ccccc1)N1CCCCN2[C@H](C1)[C@@H](c1ccc(-c3ccccc3)cc1)[C@@H]2CO	.	-	-
O=C(Cc1ccccc1)OCC(=O)c1ccccc1	-	-	-
COc1ccc(C#Cc2ccc([C@@H]3[C@@H](CO)N4CCCCN(C(=O)Cc5ccccc5)C[C@@H]34)cc2)cc1	.	-	-
OC(CNCCc1c[nH]c2ccccc12)c1ccccc1 (stereo not given)	-	1.4	-	FGF22 binding-2=-;SYPRO no-protein=-
COc1ccc(C#Cc2ccc([C@H]3[C@H](CO)N4CCCCN(C(=O)Cc5cccnc5)C[C@@H]34)cc2)cc1	.	-	-
COc1ccc(C#Cc2ccc([C@@H]3[C@H]4CN(C(=O)Cc5cccnc5)CCCCN4[C@H]3CO)cc2)cc1	.	-	-
COc1ccc2c(c1)c(C(=O)O)c(C)n2C(C)C	-	.	.
CCCN1[C@@H]2Cn3c(ccc(-c4ccccc4)c3=O)[C@H]1[C@@H](C(=O)OC)[C@@H]2CO	.	-	-
CN1CCCN(c2ccc([N+](=O)[O-])nc2)CC1	52	-	-
COC(=O)[C@@H]1[C@@H](CO)[C@@H]2Cn3c(ccc(C4=CCCC4)c3=O)[C@H]1N2Cc1ccccn1	.	-	.
CCN(CC)c1ccc(/C=C2\C(=O)NC(=O)N(CC3CCCO3)C2=O)cc1 (stereo not given)	-	43	-
C/C=C/c1ccc([C@@H]2[C@@H](CO)N3CCCCN(C(=O)Cc4ccncc4)C[C@H]23)cc1	.	-	-
Cc1nn(Cc2ccccc2)c(C)c1C(=O)OCC(=O)Nc1cc(S(C)(=O)=O)ccc1Cl	-	43	-
C=C1C(=O)O[C@@H]2C[C@@H](C)[C@@H]3C=CC(=O)[C@@]3(C)[C@@H](O)[C@H]12	54	-	13
CCOC(=O)c1nc2ccccc2c(=O)n1-c1ccc(C)cc1	-	.	.
CC=Cc1ccc2n(c1=O)C[C@@H]1[C@@H](CO)[C@H](C(=O)N(C)C)N[C@H]21 (mixture of isomers)	.	-	-
SMILES	Vif inh	FGF22 binding-1	F508del corr	others
COC(=O)[C@@H]1[C@@H](CO)[C@@H]2Cn3c(ccc(C4=CCCCC4)c3=O)[C@H]1N2C(=O)CC1CC1	.	-	-
CN1[C@@H]2Cn3c(cccc3=O)[C@H]1[C@@H](C(=O)NCC1CC1)[C@@H]2CO	.	-	.
COc1ccc(C#Cc2ccc([C@H]3[C@@H](CO)N4CCCCN(C(=O)Cc5cccnc5)C[C@@H]34)cc2)cc1	.	-	-
COC(=O)[C@H]1[C@H](CO)[C@H]2Cn3c(ccc(-c4cccc(C(=O)N(C)C)c4)c3=O)[C@@H]1N2CC1CC1	.	.	-
Cc1ccc(S(=O)(=O)N(C)C[C@H]2Oc3cc(Br)ccc3S(=O)(=O)N([C@H](C)CO)C[C@@H]2C)cc1	-	1.6!	-	FGF22 binding-2=-;SYPRO no-protein=10µM
O=C(Cc1ccccn1)N1CCCCN2[C@@H](CO)[C@@H](c3ccc(-c4ccc(F)cc4)cc3)[C@@H]2C1	.	-	-
CC(C)CC#Cc1ccc([C@@H]2[C@H](CO)N3CCCCN(C(=O)Cc4ccccn4)C[C@@H]23)cc1	.	-	-
COc1cc2c(C(=O)O)c(C)n(C)c2cc1Br	-	43	.
COc1ccc(C#Cc2ccc([C@@H]3[C@@H](CO)N4CCCCN(C(=O)Cc5ccncc5)C[C@@H]34)cc2)cc1	.	-	-
Cc1c2cnn(CC(=O)N3CCC4(CC3)OCCO4)c(=O)c2c(C)n1Cc1cccc(Cl)c1	-	-	-
Cc1ccc(/C=C2\C(=O)NC(=O)N(CC3CCCO3)C2=O)s1 (stereo not given)	-	-	-
COc1cc2c(c(OC)c1OC)-c1ccc(SC)c(=O)cc1C(NC(C)=O)CC2 (stereo not given)	-	-	-
COc1ccc(OC(=O)N(C)C[C@H]2OCc3ccccc3-c3c(n(C)c4ccccc34)C(=O)N([C@@H](C)CO)C[C@H]2C)cc1	.	-	-
CCc1ccc(N2C(=O)NC(=O)/C(=C/c3cccn3CCOc3ccc(C(C)CC)cc3)C2=O)cc1 (stereo not given)	-	43	-
CCC(C)n1c(O)c(C(c2ccccn2)c2c(O)n(C(C)CC)c(=S)[nH]c2=O)c(=O)[nH]c1=S (stereo not given)	-	26	-	FGF22 binding-2=-;SYPRO no-protein=-
Cc1ccc(S(=O)(=O)N(C)C[C@@H]2Oc3cc(Br)ccc3S(=O)(=O)N([C@@H](C)CO)C[C@H]2C)cc1	.	2.2	-	FGF22 binding-2=-;SYPRO no-protein=-
CN1C(=O)C(=Cc2ccc(SC3CCCCC3)o2)C(=O)N(C)C1=O	-	43	-
O=C(Cc1cccnc1)N1CCCCN2[C@H](C1)[C@@H](c1ccc(/C=C/c3ccccc3)cc1)[C@@H]2CO	.	-	-
